In PubChem BioAssay AID652208 (Broad Institute, 2013):
Entries with a potency or affinity are not part of this list. Active and inactive are the calls of the source.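 Rule for the calls: active = Loss of cell signal with fitted half-effect dose at or below twice the top valid tested dose; inconclusive = Poor fit, or flat fit from -70 to -30 percent; inactive = Half-effect above limit, rising signal, or flat within 30 percent.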

Test: HEK293T cell cytotoxicity, dose response, cytotoxicity control for HIV Vif inhibitor project, cherry-picks (AID 652208);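 note: 0% = median neutral control wells and -100% = median staurosporine control wells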
Details: HEK293T viability, CellTiter-Glo luminescence, 24 h; series mostly up to 26 µM; activity change, negative = cytotoxicity: at the top concentration

| SMILES | activity change, negative = cytotoxicity |
| --- | --- |
| O=C(CCN1CCOCC1)Nc1ccc(Cl)cc1 | 0.037% (inactive) |
| CCC(=O)Nc1ccc(-c2nnc(SCc3ccc(C(=O)Nc4nccs4)cc3)n2CC)cc1 | -3.47% (inactive) |
| O=C(NCc1ccccn1)c1ccc(Cn2c(=S)[nH]c3ccc(Br)cc3c2=O)cc1 | -1.11% (inactive) |
| COc1ccc(C(=O)c2sc3nc(C)cc(-c4cccs4)c3c2N)cc1OC | -23.2% (inactive) |
| COc1ccc(OCCN2CCC(C(=O)NC(c3ccccn3)c3ccccc3OC)CC2)cc1 (configuration not stated) | 1.92% (inactive) |
| CC(C)CN1C(=O)C(=O)N(CC(=O)c2ccc3c(c2)OCO3)C1=O | 6.18% (inactive) |
| CC(=O)Nc1ccc(C2(c3ccc(NC(C)=O)cc3)NC(=O)c3ccccc32)cc1 | 11.7% (inactive) |
| COc1ccc(NC(=O)C2(C)Cc3c(-c4cccc(NC(C)=O)c4)ccnc3O2)cn1 (configuration not stated) | -11.7% (inactive) |
| Cc1ccc(N(C)S(=O)(=O)c2ccc(-c3ccc(=O)[nH]n3)s2)cc1C | -19.2% (inactive) |
| O=C(c1ccc(Cl)c(Cl)c1)N(Cc1ccco1)c1ccc(O)cc1 | -6.38% (inactive) |
| COc1ccc(CN2C3CCC2CC(NC(=O)c2cc(OC)c(OC)c(OC)c2)C3)cc1 (configuration not stated) | -11.2% (inactive) |
| Cc1nnc2ccc(-c3cccc(NS(=O)(=O)c4ccccc4Cl)c3)nn12 | -5.54% (inactive) |
| OC(CNCc1ccccc1Cl)COc1ccc(F)cc1 (configuration not stated) | -10.6% (inactive) |
| CC(C)C(c1nnnn1CC1CCCO1)N1CCN(C2CCCC2)CC1 (configuration not stated) | -1.94% (inactive) |
| CCOc1ccc(CC(=O)Nc2sc(Cc3ccccc3)c(C)c2C(N)=O)cc1OCC | -5.74% (inactive) |
| O=c1sc(N2CCN(c3ccc(F)cc3)CC2)nc2ccsc12 | -4.85% (inactive) |
| CCOC(=O)C1(Cc2cccc(OC)c2)CCN(CCO)CC1 | -13.8% (inactive) |
| O=C(NCC1CC1)NC(=O)c1c(F)cccc1Cl | 2.39% (inactive) |
| CC(C)CC(=O)Nc1ccc(-c2nnn(CC(=O)NCc3ccco3)n2)cc1 | -7.25% (inactive) |

| SMILES | activity change, negative = cytotoxicity |
| --- | --- |
| COc1ccc(S(=O)(=O)N2c3cc(Cl)ccc3Oc3nc4ccccc4nc32)cc1 | -16% (inactive) |
| CNC(=O)COc1ccccc1C(=O)Nc1ccc2c(c1)oc1ccccc12 | -10.8% (inactive) |
| Cc1ccc(-n2c(SCC(=O)Nc3ccc4c(c3)OCO4)nnc2-c2cccs2)cc1 | 9.98% (inactive) |
| COc1ccc(NC(=O)c2ccccc2NC(=O)CSc2ccc(C)cc2)cc1 | -13.9% (inactive) |
| COc1c2occc2c(OC)c2c(=O)cc(C)oc12 | -0.016% (inactive) |
| Cc1ccc2c(COC(=O)c3ccccc3OC(F)F)cc(=O)oc2c1 | -30.2% (inactive) |
| COc1ccc(CCNc2nnc(Sc3nnnn3-c3ccccc3)s2)cc1OC | -3.09% (inactive) |
| CCOc1nc(N2CCCCC2)nc(-n2cc(-c3ccccc3)nn2)n1 | -12.5% (inactive) |
| Cc1ccc(C(C)C)c(OCC#CCN2CCOCC2)c1 | 2.59% (inactive) |
| COc1cc(-c2cnc3c(NC=O)cc(-c4ccccc4Cl)cn23)cc(OC)c1OC | -15% (inactive) |
| CC(C)CCNC(=O)CCc1nnc(COc2ccccc2)o1 | -2.04% (inactive) |
| COc1cc(-c2cc(=O)c3c(O)c(OC)c(OC)c(O)c3o2)ccc1O | 4.31% (inactive) |
| O=C(c1ccc2c(c1)OCO2)N(CC1CCCO1)C1(C(=O)NC2CCCC2)CCCCC1 (configuration not stated) | -18.2% (inactive) |
| Cc1cc(/C=C2\C(=N)N3C(SCc4ccccc4)=NSC3=NC2=O)c(C)n1Cc1ccccc1 | -3.76% (inactive) |
| COc1c2ccoc2nc2c(OC)c(OC[C@@H](O)C(C)(C)O)ccc12 | 8.74% (inactive) |
| CC(C)CN(C(=O)COC(=O)CSc1ccccc1)c1c(N)n(Cc2ccccc2)c(=O)[nH]c1=O | -0.439% (inactive) |
| Cc1nnc2ccc(-c3ccc(NS(=O)(=O)c4ccc(Cl)s4)cc3)nn12 | 10.5% (inactive) |
| O=C(CSc1ncccn1)NC(=O)Nc1ccc2c(c1)OCCO2 | -4.69% (inactive) |
